Screens (PubChem BioAssay)
HCV inhibitor: HCV inhibition | hit rate 3.4% among 340,000 | AID 651820 | Huh7.5.1 HCVcc-Cre infection, luciferase reporter, 44 h | Potency, µM (series often up to 41.8 µM), for the others: at the highest dose activity change, negative = inhibition, most hits filed as inhibitors; also: potency is read from the fitted curve at half-maximal effect; % is scaled to controls: 0 for no effect and ±100 for the full control effect
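A cell-based infection assay in which seeded cells (1,000 per well) receive test compound after 4 h, are inoculated with HCVcc-Cre at approximately 0.5 moi, and are incubated 44 h before luminescence detection.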
Pf growth 96h: P. falciparum growth inhibition at 96 hour, primary screen for plastid delayed-death inhibitors | P. falciparum luciferase reporter growth, 96 h | Potency, µM (titrated, usually from 28.7 µM), for the others: at the highest dose activity change, negative = inhibition, most hits filed as inhibitors | hit rate 6.9% among 320,000 | AID 504834; also: potency is read from the fitted curve at half-maximal effect; % is scaled to controls: 0 for no effect and ±100 for the full control effect
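P. falciparum expressing integrated firefly luciferase, in erythrocytes at 2% hematocrit, 0.05% parasitemia, incubated with compounds 96 h at 37 C, 5% CO2. Growth inhibition read as loss of luminescence; two-generation exposure targets delayed-death apicoplast inhibitors.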
CHX counter: counter-screen for Shiga toxin inhibitors: cycloheximide protein synthesis inhibition | cell reporter, cycloheximide protein synthesis inhibition counterscreen | max response, % | hit rate 12% among 300,000; in the data active = max response mostly above about 13%, no sharp cut-off; inactive = mostly below about 14%; also: read at 38.3 µM for the half of the compounds with a filed dose; 0% is about no effect
Shiga inhibitor: inhibitors of Shiga toxin in Vero cells. Vero cells, Shiga toxin protein synthesis inhibition reporter. inhibition, % at 38.7 µM. hit rate 9.2% among 290,000. AID 2315; in the data active = inhibition mostly above about 28%, no sharp cut-off; inactive = mostly below about 43%; also: 0% is about no effect
HCMV antiviral: blocks human cytomegalovirus replication | HFF cells, HCMV-luciferase reporter, 72 h; hits give low values | activity change, negative = inhibition, % at 57.5 µM | hit rate 4.5% among 410,000 | AID 1259415; in the data active = activity change below about -60%; inconclusive = no clear call, values can overlap the other calls; inactive = above about -39%; also: % is scaled to controls: 0 for no effect and ±100 for the full control effect
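Screen run at 2 compound doses on HFFs infected with reporter HCMV, MOI 1 PFU/cell. Luciferase activity from cell lysates at 72 h post infection gave inhibition relative to buffer-only and Salinomycin wells.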
Pf growth 48h: inhibits P. falciparum growth in the first generation, 48 h; P. falciparum luciferase growth in erythrocytes, 48 h; Potency, µM (titrated, usually from 28.7 µM), inactives show at the top dose activity change, negative = inhibition, usual class: inhibitors; hit rate 5.9% among 310,000; AID 504832; also: potency is read from the fitted curve at half-maximal effect; % is scaled to controls: 0 for no effect and ±100 for the full control effect
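Compounds are pin-transferred into medium, infected erythrocytes (2% hematocrit, 0.1% parasitemia final) are added, and plates sit one parasite generation at 37 C in 5% CO2. Detection reagent is then added and luminescence measured.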
The depositor's hits bear a star. Most compounds without a hit are left out; they make up all but 21% or so of the library. Unless noted, calls follow the shape of the dose curve; as a rule, active = well fitted inhibition curve with a large enough effect; inconclusive = small, poorly fitted or top-dose-only effect, or another doubt; inactive = no such curve, though single readings can be large or run the other way.

How did Cc1ccc2nc(-c3cccc(N)c3)oc2c1 do in these assays?
HCV inhibitor: -20%; CHX counter: 10; Shiga inhibitor: 7; HCMV antiviral: 68; Pf growth 48h: 147%

How did CCNC(=O)C1(C)CCCN(C(=O)c2sccc2C)C1 (centres undefined) do in these assays?
HCMV antiviral: 33

Results for CCOP(=O)(OCC)OCC ?
HCV inhibitor: 27%; Pf growth 96h: 37%; HCMV antiviral: 16; Pf growth 48h: 8%

Results for CCN(CCCNC(=O)c1ccc(Sc2ccc(Cl)cc2)c(NC(C)=O)c1)c1ccccc1 ?
HCMV antiviral: 55

What do the screens show for `CN(C)S(=O)(=O)N1CCC(Oc2ccc(C(=O)NC3Cc4ccccc4C3)cc2)CC1`?
HCV inhibitor: 3.5µM*; Pf growth 96h: inconclusive; CHX counter: 22*; Shiga inhibitor: 106*; HCMV antiviral: -81*; Pf growth 48h: inconclusive

Results for COc1ccc(NC(=O)CSc2ccc(-c3ccco3)nn2)cc1 ?
HCV inhibitor: -2%; Pf growth 96h: -11%; CHX counter: 9; Shiga inhibitor: 14; HCMV antiviral: -66*; Pf growth 48h: 11%

How did O=C(CSc1n[nH]c(-c2ccccn2)n1)Nc1ccccc1F do in these assays?
HCV inhibitor: inconclusive; Pf growth 96h: 10µM*; CHX counter: 2; Shiga inhibitor: 12; HCMV antiviral: -20; Pf growth 48h: -11%

Results for Cc1cccc(C(=O)N2CCC[C@H]2C(=O)N2CCC[C@H]2C(=O)NCc2ccncc2)c1 ?
HCMV antiviral: 1

Results for Cc1cc(C(=O)N2CCc3c([nH]c4ccccc34)C2c2c(F)cccc2Cl)no1 (centres undefined) ?
HCV inhibitor: -7%; Pf growth 96h: -5%; CHX counter: -1; Shiga inhibitor: 4; HCMV antiviral: -14; Pf growth 48h: 5.9µM*

Results for C/C(=N\NC(=O)c1cccnc1)c1cccc([N+](=O)[O-])c1 ?
HCV inhibitor: 25%; Pf growth 96h: inconclusive; CHX counter: 11; Shiga inhibitor: 47; HCMV antiviral: -6; Pf growth 48h: 8%

Results for CN(C(=S)NC1CCCCC1)C1(c2ccccc2Cl)CCCCC1=O (centres undefined) ?
HCV inhibitor: inconclusive; Pf growth 96h: inconclusive; CHX counter: -8; Shiga inhibitor: -11; HCMV antiviral: -17; Pf growth 48h: 12µM*

How did O=C(Nc1ccc(F)cc1)c1csc(C(O)Cc2ccccc2)n1 (centres undefined) do in these assays?
HCMV antiviral: 50

What do the screens show for `N#Cc1ccc(CSc2nnc(Nc3ccccc3)s2)cc1`?
HCV inhibitor: inconclusive; Pf growth 96h: 0%; CHX counter: -3; Shiga inhibitor: -4; HCMV antiviral: inconclusive

How did O=C(Cn1nnc(-c2ccc(CN3CCOCC3)cc2)n1)N1CCCc2ccccc21 do in these assays?
HCV inhibitor: -18%; Pf growth 96h: 2.6µM*; CHX counter: -6; Shiga inhibitor: -17; HCMV antiviral: 23; Pf growth 48h: inconclusive

Results for CCOc1ccc(NC(=O)CN2CCN(CC(=O)Nc3ccc(F)cc3F)CC2)cc1 ?
HCMV antiviral: 23

Results for Cc1cc(C)n(Cc2ccc(Cl)cc2Cl)c(=O)c1S(=O)(=O)c1ccccc1 ?
HCV inhibitor: -5%; Pf growth 96h: inconclusive; CHX counter: 11*; Shiga inhibitor: 8; HCMV antiviral: -11; Pf growth 48h: 13µM*

How did O=C1CSC(=S)N1c1ccccc1 do in these assays?
HCV inhibitor: -26%; HCMV antiviral: 13

Results for Cc1nc(/C=C/c2ccccc2)cc(/C=C/c2ccccc2)n1 ?
HCV inhibitor: -1%; CHX counter: 30*; Shiga inhibitor: 63*; HCMV antiviral: 12; Pf growth 48h: inconclusive
